For eleven compounds, Percent Effect results are on record in ChEMBL document CHEMBL3988442, “University of Dundee, Small-Polar-MMV Screening Library” (2021).

For some of these results: Results with a measured potency or affinity are listed apart.

Holding throughout (design): scale not given: direction of the effect not stated beside the values
Experiment [1] concerns the target Protein translocase subunit SecA (Escherichia coli (strain K12)) (UniProt P10408). Briefly: Assay to Identify E. coli SecA ATPase Inhibitors. The format is functional. Particulars: 30 µM.
The target in experiment [2] is T1, Ubiquitin-activating enzyme e1, putative (Leishmania donovani (strain BPK282A1)) (UniProt E9BSI1).
T1 sequence (whole entry): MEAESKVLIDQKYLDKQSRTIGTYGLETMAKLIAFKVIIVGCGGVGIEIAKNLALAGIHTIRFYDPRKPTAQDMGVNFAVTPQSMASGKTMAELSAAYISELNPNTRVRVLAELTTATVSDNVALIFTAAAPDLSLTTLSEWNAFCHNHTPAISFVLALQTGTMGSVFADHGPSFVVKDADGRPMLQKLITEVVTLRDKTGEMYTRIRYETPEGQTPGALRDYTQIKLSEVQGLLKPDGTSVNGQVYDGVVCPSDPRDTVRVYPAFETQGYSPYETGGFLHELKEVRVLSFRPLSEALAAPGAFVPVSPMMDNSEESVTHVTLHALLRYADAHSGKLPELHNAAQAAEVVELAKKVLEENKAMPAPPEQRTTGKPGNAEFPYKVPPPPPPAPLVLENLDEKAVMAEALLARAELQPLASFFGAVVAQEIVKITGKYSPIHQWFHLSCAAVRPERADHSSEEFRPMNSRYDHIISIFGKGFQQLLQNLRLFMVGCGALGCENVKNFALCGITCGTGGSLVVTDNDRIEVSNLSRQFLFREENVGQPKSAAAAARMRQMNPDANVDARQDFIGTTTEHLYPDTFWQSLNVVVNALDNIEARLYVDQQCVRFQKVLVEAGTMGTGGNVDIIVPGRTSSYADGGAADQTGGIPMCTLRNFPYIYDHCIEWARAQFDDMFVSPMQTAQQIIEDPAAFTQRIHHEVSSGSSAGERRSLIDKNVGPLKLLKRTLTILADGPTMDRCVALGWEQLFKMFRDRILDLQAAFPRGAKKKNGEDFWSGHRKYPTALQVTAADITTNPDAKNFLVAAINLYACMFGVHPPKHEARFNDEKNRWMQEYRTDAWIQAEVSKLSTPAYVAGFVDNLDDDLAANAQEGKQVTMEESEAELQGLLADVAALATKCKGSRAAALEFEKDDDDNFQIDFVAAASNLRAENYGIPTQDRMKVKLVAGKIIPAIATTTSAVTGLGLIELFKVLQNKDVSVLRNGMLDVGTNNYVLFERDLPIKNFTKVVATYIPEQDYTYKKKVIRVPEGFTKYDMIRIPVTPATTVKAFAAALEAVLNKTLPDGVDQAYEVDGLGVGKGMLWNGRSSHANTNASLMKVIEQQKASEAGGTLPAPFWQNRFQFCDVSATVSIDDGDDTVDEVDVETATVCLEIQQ
The experiment is described as follows: Leishmania donovani Ubiquitin Activating Enzyme (LdE1). Particulars: 30 µM. It is filed as functional.

In experiment [3] the target is AMP-activated protein kinase, AMPK (Homo sapiens) (UniProt P54646+O43741+P54619+Q9UGJ0+Q9Y478+Q13131+Q9UGI9). The experiment is described as follows: AMP-dependent Kinase enzyme assay. An in vitro enzyme assay that detects ADP turnover that is directly proportional to AMPK activity. This uses naive AMPK that is activated during the assay with MK-8722. The format is functional. Particulars: 30 µM.

Experiment [4] concerns the target Sialic acid-binding Ig-like lectin 9 (Homo sapiens) (UniProt Q9Y336). The experiment is described as follows: Hs-Siglec9 ALPHAscreen SOP 20170721. Particulars: 10 µM. Background: In Alpha technology, singlet oxygen from a donor bead excites a nearby acceptor bead.
The subject of the next experiment is Trypanosoma cruzi. Briefly: Trypanosoma cruzi phosphomannomutase and mannose-1-phosphate guanylyltransferase assay. It is filed as functional. Particulars: 10 µM.
The target in experiment [5] is T2, Arginase-2, mitochondrial (Homo sapiens) (UniProt P78540).
T2 sequence (whole entry): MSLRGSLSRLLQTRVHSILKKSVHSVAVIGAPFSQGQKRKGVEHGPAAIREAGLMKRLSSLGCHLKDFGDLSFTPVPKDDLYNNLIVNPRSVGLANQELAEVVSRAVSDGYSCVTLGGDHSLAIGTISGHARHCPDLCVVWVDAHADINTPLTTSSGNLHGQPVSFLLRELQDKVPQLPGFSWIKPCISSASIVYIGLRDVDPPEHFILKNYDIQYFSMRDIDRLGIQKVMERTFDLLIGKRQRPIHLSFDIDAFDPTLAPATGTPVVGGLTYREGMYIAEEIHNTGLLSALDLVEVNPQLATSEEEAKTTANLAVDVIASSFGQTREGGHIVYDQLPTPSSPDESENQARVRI
Briefly: in vitro enzyme assay to detect the production of urea directly proportional to the activity of Arginase II. Further: in the data most compounds retested in dose-response had high values. It is filed as functional. Particulars: 33.3 µM.

In experiment [6] the target is T3, Proteasome subunit beta (Trypanosoma cruzi) (UniProt O96673).
T3 sequence (whole entry): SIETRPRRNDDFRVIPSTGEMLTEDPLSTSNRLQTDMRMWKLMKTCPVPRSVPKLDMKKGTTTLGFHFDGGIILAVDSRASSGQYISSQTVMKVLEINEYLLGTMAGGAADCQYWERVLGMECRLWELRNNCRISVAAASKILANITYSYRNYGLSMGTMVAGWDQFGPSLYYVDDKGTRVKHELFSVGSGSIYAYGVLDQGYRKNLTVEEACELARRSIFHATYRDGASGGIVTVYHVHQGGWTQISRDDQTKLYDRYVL
The experiment is described as follows: Trypanosoma cruzi proteasome chymotrypsin-like activity (TcProtChymo) assay. Further: in the data most compounds retested in dose-response had high values. Particulars: 9.37 µM. The format is functional.

The species entered for the next experiment is Homo sapiens. The experiment is described as follows: To identify inhibition of the IFN signalling (Jak-Stat) pathway via expression of an eGFP reporter gene under the control of an IFN-stimulated response element (ISRE) containing MxA promoter. The format is functional. Particulars: 30 µM.
Experiment [7] has as its target T4, Tyrosyl-tRNA synthetase, putative (Trypanosoma cruzi (strain CL Brener)) (UniProt Q4DSP6).
T4 sequence (whole entry): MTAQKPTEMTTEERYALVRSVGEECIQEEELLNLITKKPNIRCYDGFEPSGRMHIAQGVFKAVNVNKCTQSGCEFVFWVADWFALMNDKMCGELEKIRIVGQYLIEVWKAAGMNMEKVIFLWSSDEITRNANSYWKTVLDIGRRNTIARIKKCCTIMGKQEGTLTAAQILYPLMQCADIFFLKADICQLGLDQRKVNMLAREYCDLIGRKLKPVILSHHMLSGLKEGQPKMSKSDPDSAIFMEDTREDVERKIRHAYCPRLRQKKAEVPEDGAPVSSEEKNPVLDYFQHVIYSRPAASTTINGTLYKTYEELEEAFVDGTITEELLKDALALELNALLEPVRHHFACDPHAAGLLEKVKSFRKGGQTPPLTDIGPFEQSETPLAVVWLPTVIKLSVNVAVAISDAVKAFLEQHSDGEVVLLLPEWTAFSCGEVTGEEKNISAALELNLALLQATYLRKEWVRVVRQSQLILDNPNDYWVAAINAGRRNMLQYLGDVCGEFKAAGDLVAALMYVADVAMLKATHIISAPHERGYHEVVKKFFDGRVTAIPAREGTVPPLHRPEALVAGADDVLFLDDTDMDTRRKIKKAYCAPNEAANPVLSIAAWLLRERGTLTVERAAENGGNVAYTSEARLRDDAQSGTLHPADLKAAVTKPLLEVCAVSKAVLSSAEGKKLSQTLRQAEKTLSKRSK
Briefly: Trypanosoma cruzi tyrosyl tRNA synthetase (TcYRS) _High Tyrosine SOP. Further: in the data most compounds retested in dose-response had high values. It is filed as functional. Particulars: 30 µM.

For experiment [8], the target named is T4, Tyrosyl-tRNA synthetase, putative (Trypanosoma cruzi (strain CL Brener)). Briefly: Trypanosoma cruzi tyrosyl tRNA synthetase (TcYRS) SOP. It is filed as functional. Particulars: 30 µM.
The target in experiment [9] is Chromo domain-containing protein 1 (Saccharomyces cerevisiae (strain ATCC 204508 / S288c) (Baker's yeast)) (UniProt P32657). The experiment is described as follows: ScCHD-1 Enzyme Inhibition Assay. Further: in the data most compounds retested in dose-response had high values. The format is functional. Particulars: 30 µM.
Sequence of Chromo domain-containing protein 1 (Saccharomyces cerevisiae (strain ATCC 204508 / S288c) (Baker's yeast)) (P32657 whole entry, the tested form may be a part): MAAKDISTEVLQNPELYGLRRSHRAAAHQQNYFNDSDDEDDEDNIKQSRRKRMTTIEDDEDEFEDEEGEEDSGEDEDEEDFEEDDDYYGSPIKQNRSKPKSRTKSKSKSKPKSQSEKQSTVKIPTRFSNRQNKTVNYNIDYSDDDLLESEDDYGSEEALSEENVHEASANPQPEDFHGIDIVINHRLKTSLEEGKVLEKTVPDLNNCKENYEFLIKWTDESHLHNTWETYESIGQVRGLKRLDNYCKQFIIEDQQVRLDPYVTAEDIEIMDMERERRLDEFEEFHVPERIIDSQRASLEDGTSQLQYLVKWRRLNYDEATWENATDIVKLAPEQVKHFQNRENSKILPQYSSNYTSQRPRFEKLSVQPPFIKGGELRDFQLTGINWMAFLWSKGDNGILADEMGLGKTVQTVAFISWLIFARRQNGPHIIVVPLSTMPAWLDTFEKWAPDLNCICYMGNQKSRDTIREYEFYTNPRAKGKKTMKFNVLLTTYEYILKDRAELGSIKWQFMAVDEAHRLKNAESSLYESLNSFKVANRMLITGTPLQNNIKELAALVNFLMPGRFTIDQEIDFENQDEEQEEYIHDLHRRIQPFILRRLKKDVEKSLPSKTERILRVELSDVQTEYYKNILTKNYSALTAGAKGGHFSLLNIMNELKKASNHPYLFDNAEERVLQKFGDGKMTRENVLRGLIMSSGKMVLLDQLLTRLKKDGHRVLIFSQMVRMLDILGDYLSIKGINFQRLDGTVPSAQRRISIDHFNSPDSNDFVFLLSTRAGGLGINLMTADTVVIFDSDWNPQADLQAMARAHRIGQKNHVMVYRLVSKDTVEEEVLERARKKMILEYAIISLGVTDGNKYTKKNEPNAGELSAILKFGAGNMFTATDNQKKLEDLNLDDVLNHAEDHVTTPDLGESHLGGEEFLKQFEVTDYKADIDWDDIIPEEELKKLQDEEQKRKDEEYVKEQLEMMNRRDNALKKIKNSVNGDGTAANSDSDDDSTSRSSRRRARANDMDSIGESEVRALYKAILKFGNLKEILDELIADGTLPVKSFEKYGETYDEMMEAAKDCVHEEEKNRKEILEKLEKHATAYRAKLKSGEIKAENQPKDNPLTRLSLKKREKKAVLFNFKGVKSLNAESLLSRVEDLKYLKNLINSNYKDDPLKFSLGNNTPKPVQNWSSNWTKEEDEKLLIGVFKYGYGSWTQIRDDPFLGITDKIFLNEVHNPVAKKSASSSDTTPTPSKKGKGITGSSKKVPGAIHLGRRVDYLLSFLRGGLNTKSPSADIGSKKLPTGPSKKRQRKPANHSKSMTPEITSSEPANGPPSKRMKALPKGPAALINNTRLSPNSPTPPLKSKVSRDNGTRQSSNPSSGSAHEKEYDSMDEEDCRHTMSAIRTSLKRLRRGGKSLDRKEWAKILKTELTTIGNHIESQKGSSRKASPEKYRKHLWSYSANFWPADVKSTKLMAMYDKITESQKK

Sequence of Sialic acid-binding Ig-like lectin 9 (Homo sapiens) (Q9Y336 whole entry): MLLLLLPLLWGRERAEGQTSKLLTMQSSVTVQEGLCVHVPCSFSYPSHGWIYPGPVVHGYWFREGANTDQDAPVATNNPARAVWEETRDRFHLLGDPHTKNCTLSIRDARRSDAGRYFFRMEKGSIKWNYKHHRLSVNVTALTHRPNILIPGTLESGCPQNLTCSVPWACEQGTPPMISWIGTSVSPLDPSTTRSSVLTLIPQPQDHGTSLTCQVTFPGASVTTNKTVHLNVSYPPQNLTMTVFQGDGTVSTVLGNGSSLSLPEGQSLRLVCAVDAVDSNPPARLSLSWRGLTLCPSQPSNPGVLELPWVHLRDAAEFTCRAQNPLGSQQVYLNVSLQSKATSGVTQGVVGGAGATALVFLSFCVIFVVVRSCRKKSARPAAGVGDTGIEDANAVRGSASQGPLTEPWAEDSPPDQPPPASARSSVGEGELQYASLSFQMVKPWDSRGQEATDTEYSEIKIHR
Sequence of Protein translocase subunit SecA (Escherichia coli (strain K12)) (P10408 whole entry): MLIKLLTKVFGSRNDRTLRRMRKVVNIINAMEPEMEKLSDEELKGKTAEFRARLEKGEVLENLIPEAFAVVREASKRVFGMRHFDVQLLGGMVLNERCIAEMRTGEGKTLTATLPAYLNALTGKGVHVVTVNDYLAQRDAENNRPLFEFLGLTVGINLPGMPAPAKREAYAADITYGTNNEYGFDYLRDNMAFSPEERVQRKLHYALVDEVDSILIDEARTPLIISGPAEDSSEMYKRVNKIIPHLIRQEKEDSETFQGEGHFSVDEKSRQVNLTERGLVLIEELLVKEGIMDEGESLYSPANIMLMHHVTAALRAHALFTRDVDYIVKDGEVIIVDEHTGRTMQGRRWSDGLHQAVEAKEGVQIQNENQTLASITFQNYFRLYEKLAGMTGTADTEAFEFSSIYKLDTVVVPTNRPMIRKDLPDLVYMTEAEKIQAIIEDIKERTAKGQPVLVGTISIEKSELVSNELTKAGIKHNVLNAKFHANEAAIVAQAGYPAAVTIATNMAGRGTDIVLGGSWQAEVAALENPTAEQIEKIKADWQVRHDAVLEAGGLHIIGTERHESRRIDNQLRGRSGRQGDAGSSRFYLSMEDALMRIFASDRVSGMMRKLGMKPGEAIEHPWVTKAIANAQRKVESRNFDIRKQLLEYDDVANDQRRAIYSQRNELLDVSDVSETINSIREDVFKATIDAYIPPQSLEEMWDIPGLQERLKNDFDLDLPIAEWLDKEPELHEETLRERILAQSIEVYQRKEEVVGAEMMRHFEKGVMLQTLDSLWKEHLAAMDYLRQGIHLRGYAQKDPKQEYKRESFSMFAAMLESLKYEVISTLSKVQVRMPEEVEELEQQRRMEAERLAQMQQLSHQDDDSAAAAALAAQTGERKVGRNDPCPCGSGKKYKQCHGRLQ

`Cn1ccnc1CN1CCCN(C(=O)c2ccc3c(c2)COC3)CC1`: the Percent Effect in experiment [1] was -5.22%; in [2] it was 18.4%; in [3] it was 0.632%; in [4] it was -6.65%; with Trypanosoma cruzi, -6.44%; in [5], 3.24%. Besides, the Percent Effect was 7.7% in [6]; -1.32% in the experiment listed under Homo sapiens; 4.43% in [7]; 11.1% in [8]; -7.65% in experiment [9].
On to `COc1ccc(CNCC(C)Oc2ccccn2)cc1Br` (stereo unspecified), for which the Percent Effect is 0.219% in experiment [1]; 17.3% in experiment [2]; -6.72% in experiment [3]; 0.831% in experiment [4]; 5.3% in the experiment on Trypanosoma cruzi; -4.75% in experiment [5]. In addition, the Percent Effect in experiment [6] was 9.8%; in the experiment listed under Homo sapiens, 3.97%; in experiment [7] it was 11.6%; in experiment [8], 12.8%; in experiment [9] it was -11.9%.
Regarding `Cc1n[nH]c(C)c1NC(=O)CN1CCCC(CNC(=O)C(C)(C)C)C1` (stereo unspecified), the Percent Effect in [1] is -2.53%; in [2] it was 2.63%; in experiment [3] it was 0.454%; in experiment [4] it was 5.58%; in the experiment on Trypanosoma cruzi it was -0.188%; in [5], 2.68%. For the same compound, the Percent Effect is 8.19% in experiment [6]; 21.7% in the experiment filed under Homo sapiens; -1.47% in [7]; -2.44% in [8]; 0.796% in experiment [9].
Consider `O=C(C1CC1)N1CCCC1C1CCN(Cc2ccccc2)CC1` (stereo unspecified), for which the Percent Effect in [1] is -2.89%; in [2], 2.63%; in experiment [3], 6.02%; in experiment [4], -2.3%; in the experiment on Trypanosoma cruzi, 0.682%; in experiment [5], -4.73%. Moreover, the Percent Effect in experiment [6] is 4.31%; in the experiment listed under Homo sapiens it was -4.47%; in [7], 4.25%; in [8], 5.2%; in experiment [9], -2.33%.
Take `CCOc1cc(C)ccc1NC(=O)N(C)Cc1cnn(C)c1`: the Percent Effect in experiment [1] was -3.73%; in [2], 10.8%; in experiment [3], -11.8%; in [4], 16.5%; in the experiment on Trypanosoma cruzi, 4.81%; in experiment [5], 0.401%. Moreover, the Percent Effect in experiment [6] is -2.52%; in the experiment filed under Homo sapiens it was 11.9%; in [7], 6.4%; in [8], 16.1%; in [9], -9.07%.
Turning to `Cc1nc(Nc2nnc(C)s2)cc(C2CCCN2C)n1` (stereo unspecified), the Percent Effect in experiment [1] is -1.27%; in [2] it was 16%; in experiment [3], 3.75%; in experiment [4] it was -11.6%; with Trypanosoma cruzi, -2.95%; in experiment [5] it was -4.43%. Besides, the Percent Effect in experiment [6] is 15.1%; in the experiment listed under Homo sapiens, 29.1%; in [7] it was 2.13%; in [8] it was 3.85%; in [9], -6.23%.
With `Cc1nn(C)c(N2CCOCC2)c1CNC1CCOc2ccccc21` (stereo unspecified), the Percent Effect in [1] is -4.35%; in experiment [2] it was 10.1%; in experiment [3] it was -4.31%; in experiment [4], 8.19%; with Trypanosoma cruzi, 1.04%; in experiment [5] it was 0.38%. The Percent Effect in experiment [6] was 2.54%; in the experiment filed under Homo sapiens, -11.4%; in experiment [7], 7.39%; in [8], 11.4%; in experiment [9], -3.12%.
Turning to `Fc1ccc(CN2CCO[C@H]3[C@H](OCC4CC4)CC[C@@H]32)cc1`, the Percent Effect was -2.57% in experiment [1]; -2.67% in experiment [2]; 3.82% in experiment [3]; 0.245% in experiment [4]; 4.83% in the experiment with Trypanosoma cruzi; -41.4% in [5]. For the same compound, the Percent Effect was 8.89% in experiment [6]; -14.2% in the experiment listed under Homo sapiens; 2.08% in experiment [7]; -30% in experiment [8]; -4.58% in [9].
In the case of `CC(C)c1ncncc1C(=O)N1CCN(Cc2cscn2)CC1`, the Percent Effect was -12.5% in [1]; 13.5% in experiment [2]; -16% in experiment [3]; 21.4% in [4]; 10.7% in the experiment with Trypanosoma cruzi; 2.03% in experiment [5]. Moreover, the Percent Effect is 5.03% in [6]; 5.44% in the experiment listed under Homo sapiens; 6.93% in [7]; 23.2% in experiment [8]; -8.1% in experiment [9].
On to `Cc1cc(C)n(CC2CCCN2C(=O)c2cnn(C)c2C2CC2)n1` (stereo unspecified), for which the Percent Effect was -0.918% in experiment [1]; 2.7% in experiment [2]; 11.2% in [3]; 10.3% in [4]; 0.65% in the experiment with Trypanosoma cruzi; -0.554% in experiment [5]. In addition, the Percent Effect amounted to 0.718% in experiment [6]; 9.84% in the experiment filed under Homo sapiens; 2.97% in [7]; 1.22% in [8]; 10.5% in experiment [9].
Take `CN(CCCC#N)C1CCCN(Cc2noc(C3CC3)n2)C1` (stereo unspecified): the Percent Effect was -1.64% in experiment [1]; 15.3% in experiment [2]; -17% in experiment [3]; 7.77% in experiment [4]; 0.68% in the experiment with Trypanosoma cruzi; 5.74% in experiment [5]. In addition, the Percent Effect was 12.8% in experiment [6]; -4.02% in the experiment listed under Homo sapiens; 4.21% in experiment [7]; 7.69% in [8]; -5.25% in experiment [9].
